# The sample as a whole holds a higher share of hits than the screen did.
# ST2 inh – IL1RL1 inhibition; AlphaLISA ST2-Fc/biotin-IL-33 interaction, 1 h; inhibition, % for hits at 17 µM; actives 2.3% (n = 78,000); in the data active means inhibition above about 30%
# Target sequence (Q01638 whole entry, looked up): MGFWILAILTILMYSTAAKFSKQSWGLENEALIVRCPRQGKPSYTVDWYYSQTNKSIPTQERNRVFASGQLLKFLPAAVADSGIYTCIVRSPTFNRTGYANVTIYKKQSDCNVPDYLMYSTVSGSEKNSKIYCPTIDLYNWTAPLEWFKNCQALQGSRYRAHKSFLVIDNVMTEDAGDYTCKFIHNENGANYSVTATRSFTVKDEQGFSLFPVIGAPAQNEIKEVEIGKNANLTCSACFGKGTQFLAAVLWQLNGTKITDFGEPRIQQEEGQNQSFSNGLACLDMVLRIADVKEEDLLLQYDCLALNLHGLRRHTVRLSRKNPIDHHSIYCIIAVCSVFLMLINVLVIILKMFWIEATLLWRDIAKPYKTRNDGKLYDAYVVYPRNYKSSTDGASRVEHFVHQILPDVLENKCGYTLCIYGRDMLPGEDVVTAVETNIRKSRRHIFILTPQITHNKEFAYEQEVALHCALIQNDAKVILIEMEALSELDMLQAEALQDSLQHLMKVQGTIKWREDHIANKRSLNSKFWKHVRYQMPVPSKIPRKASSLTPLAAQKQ
# * marks the source's active call; other numbers are inactive results; i = inactive.
SMILES,ST2 inh
CCOC(=O)C1C(=O)C=C(c2cccs2)CC1c1ccc(OC)c(OC)c1 (stereo not drawn),i
CCc1cc(CN(C)CCn2c(=O)oc3ccccc32)on1,i
CCOc1ccc(-n2c(C)nc3c(cnn3-c3ccc(F)cc3)c2=O)cc1,i
Cc1ccc(NC2=CC(=NS(=O)(=O)c3cccs3)c3ccccc3C2=O)c(C)c1,89%*
COc1ccc(C(=O)Nc2nc(-c3cc4ccccc4oc3=O)cs2)cc1OC,38%*
COc1ccc(OC)c(CNC(=O)c2cc(-c3cccs3)nc3ccccc23)c1,i
Cc1ccc(O)c(N=Cc2cc(Cl)cc(Cl)c2O)c1,i
O=C(Cc1ccccc1)Nc1cccc(-c2nc3ccccc3o2)c1,i
O=C(Nc1ccc(F)cc1)c1oc2ccccc2c1NC(=O)c1c(F)cccc1F,i
COc1ccc(NS(=O)(=O)c2ccc(N=Cc3cc(Br)ccc3O)cc2)nn1,i
O=c1[nH]c(SCc2ccccc2Cl)nc2c1cnn2-c1ccc(F)cc1,i
N#Cc1c(N)n(-c2ccc(C(=O)O)cc2)c2nc3ccccc3nc12,36%*
O=C(COCc1ccccc1)NCc1cnn2ccccc12,i
COc1cc(OC)cc(C(=O)Nc2nc3ccc4sc(C)nc4c3s2)c1,i
C[C@H]1[C@@H]2[C@H]3OC(=O)[C@@H](C)[C@@H]3CC[C@@]2(C)CC[C@@H]1NC(=O)C1CC1,i
CC(C(=O)O)n1c(Cc2ccccc2)n[nH]c1=O (stereo not drawn),i
O=C1C(=Nc2cccc(F)c2)c2ccccc2N1CN1CCN(c2ccccc2)CC1,i
Cc1c(C(=O)N2c3ccccc3CC2C)sc2nc(-c3ccccc3)cn12 (stereo not drawn),i
COc1ccc(-c2noc([C@@H]3C[C@H](NC(=O)Nc4ccc(C)cc4)CN3C)n2)cc1,i
O=c1oc2cc(O)ccc2cc1-c1nc(-c2ccc3ccccc3c2)cs1,i
Cc1nn(CCCC(=O)Nc2cnn(Cc3ccc(Cl)cc3Cl)c2)c(C)c1[N+](=O)[O-],i
CC(C)=C1C2C=CC1[C@@H]1C(=O)N(c3ccc(C#N)cc3)C(=O)[C@H]21,i
Cc1nonc1C1CCCN1C(=O)c1cccc2ccnn12 (stereo not drawn),i
CC[C@H]1CN(C(=O)c2ccnc(Cl)c2)CC[C@H]1CC(=O)N1CCC(C(=O)OC)CC1,i
Cc1nc(N)nc(C)c1CC(=O)N1CCCC(Nc2ccccc2)C1 (stereo not drawn),i
SMILES,ST2 inh
COc1ccc(OC2CCN(C(=O)C3CC3)CC2)c(C(=O)N(C)Cc2nonc2C)c1,i
COc1ncc(-c2cc(Cl)c3c(c2)CC(CN)O3)c(OC)n1 (stereo not drawn),i
COc1cc(NC(=O)c2ccc(I)cc2)c(OC)cc1Cl,i
Cc1nc2c(ccc3nc(NC(=O)c4cccc(Br)c4)sc32)s1,i
C=CCn1c(O)c(C2=c3cc(Br)ccc3=NC2=O)c2ccccc21,37%*
O=C1N=c2ccc(Br)cc2=C1c1sc(=O)[nH]c1O,i
COc1cc(OC)cc(C(=O)Nc2ccc(S(=O)(=O)Nc3nccnc3OC)cc2)c1,i
CCN(CCNS(C)(=O)=O)c1ccc(N)c(C)c1,35%*
CCOc1ccc(Br)cc1/C=C(\C#N)c1nc2ccccc2[nH]1,i
O[C@H]1[C@H](NCc2ccc(-c3ccccc3)cc2)[C@H]2CO[C@H](O2)[C@@H]1Oc1ccccc1,i
CC(=O)Nc1cc(C)ccc1OCc1cc(=O)n2oc(C)cc2n1,i
CCc1c(C)sc(NC(=O)CCCn2nc([N+](=O)[O-])cc2C)c1C#N,i
CCS(=O)(=O)N1CCN(c2ccc([N+](=O)[O-])c(NCc3cccnc3)c2)CC1,i
COC(=O)c1cc2n(n1)CCCN(C(=O)CCn1nnc3ccccc31)C2,i
O=C1NC(=Nc2ccccc2)S/C1=C/c1ccc(O)c(O)c1,35%*
O=S(=O)(c1cccc(Cl)c1)N1CCN(c2cc(-c3cccc(F)c3)ncn2)CC1,i
CCn1ccc(C(=O)N(Cc2sccc2C)CC(C)C)n1,i
O=[N+]([O-])c1ccc(S(=O)(=O)N2CCN(c3ccc(Cl)cc3)CC2)cc1,33%*
c1ccc(-c2ccc(CN3CCCn4cncc4C3)cc2)nc1,i
CCCSC1=C(C#N)C(c2ccco2)C(C(=O)Nc2ccccc2OC)=C(C)N1 (stereo not drawn),i
O=C(NCc1cccs1)c1ccc(Cl)cc1[N+](=O)[O-],i
COc1cc(/C=C(\C#N)c2nc3ccc(C)cc3[nH]2)cc(OC)c1O,34%*
COc1cc(C(=O)Nc2ccc(Cl)c(N3CCCS3(=O)=O)c2)cc(OC)c1OC,i
CCN1/C(=C2\C(=O)N(c3ccc(Cl)cc3)N=C2C)C=Cc2ccccc21,i
NC(=O)Cn1c(=O)n(CCCC(=O)NCc2ccco2)c(=O)c2sccc21,i
SMILES,ST2 inh
CCCCc1ncc(-c2nccn2CCC2CCCN2C)[nH]1 (stereo not drawn),i
CN1CCN([C@@H]2CCN(c3ncccc3C(=O)O)C[C@H]2O)CC1,i
CN(C)CC1(O)CCCN(C(=O)c2ccccc2-c2ncn[nH]2)C1 (stereo not drawn),i
COc1cccc(NC(=O)c2cc3cc4ccc(OC)cc4nc3o2)c1,38%*
COc1cc(C=Nc2c(C)n(C)n(-c3ccccc3)c2=O)c([N+](=O)[O-])cc1OC,i
Oc1cccc2ccc(/C=C/c3cc4c(cc3Cl)OCO4)nc12,32%*
Cc1cc(NCCN2CCOCC2)n2c(nc3ccccc32)c1C#N,i
CC(=O)n1cc(/C=C2\N=C(c3cccc(C)c3)OC2=O)c2cc(Br)ccc21,i
Cc1c(C(=O)N2CCC(C)CC2)oc2ccc(S(=O)(=O)N3CCCC3)cc12,i
CCOc1ccc(Cl)cc1CN(C)Cc1cc2n(n1)CCNC2,i
COc1cc(C=O)ccc1OCCOc1ccc(Br)cc1Cl,i
Fc1cccc(C2(CNC3CCSC3)CCOCC2)c1 (stereo not drawn),i
Cc1ccc(C2Nc3ccccc3NC3=C2C(=O)CCC3)o1 (stereo not drawn),32%*
Cc1ccc(C23C[C@@H]4C[C@@H](CC(O)(C4)C2)C3)cc1[N+](=O)[O-],44%*
Cc1sc2ncn(CC(=O)NCCCC(=O)O)c(=O)c2c1C,i
Cc1ccc2nc(-c3ccccn3)c(Nc3ccc4c(c3)OCCO4)n2c1,31%*
Cc1ccnc(NC(c2ccc(N(C)C)cc2)c2ccc3cccnc3c2O)c1 (stereo not drawn),32%*
O=C(c1cccc(Br)c1)N(c1ccc(Br)cc1)C1C=CS(=O)(=O)C1 (stereo not drawn),i
O=C1NC(=O)/C(=C\c2ccc(-c3cccc(C(=O)O)c3)o2)S1,i
Cc1cc(=O)n(-c2ccc(S(=O)(=O)O)cc2)[nH]1,i
N#Cc1nc(COc2ccccc2F)oc1N1CCCC1,53%*
CCN(CC)C(NC(=O)c1ccccc1[N+](=O)[O-])C(Cl)(Cl)Cl (stereo not drawn),i
